This is an account of results in PubChem BioAssay (NCI).

Each structure is given as a SMILES string. Where “and” joins values, the source holds several entries; their conditions need not be identical. Identical values can stand only once. About 83,000 compounds went through this panel and 20% of them were active in at least one assay; those are over-represented in the sample as a whole.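 How to read the values: 0–100, growth inhibition (40 = 60% inhibited); 0, no net growth; -100 to 0, cell death (-40 = 40% of starting cells died; -100 = all dead).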 Calls of active or inactive are those of the source. The calls were made as follows: active = growth percent below 10; inactive = the rest.

In the assay the test system is HL-60(TB) leukemia. Kind of assay: NCI-60 one-dose screen, 48 h (100 = growth as untreated, 0 = no growth, -100 = all killed). The conditions noted are these: 10 µM unless noted.
As for `N#Cc1c(-c2ccc(C(F)(F)F)cc2)cc(NCC2CCS(=O)(=O)CC2)n2c1nc1ccccc12`, the growth was 88.5% (inactive). As to `Cc1cc(C)n2nc(SCC(=O)Nc3sc4c(c3C(N)=O)CCC4)nc2n1`, the growth was 117% (inactive). For `NC(=O)C1CC2C=CC1C2` (stereo not given) the value was 108% (inactive) and 106% (inactive); for `COC(=O)[C@@H](CCCCNC(=O)[C@]12CCC(C)(C)C[C@@H]1C1=CC[C@@H]3[C@@]4(C)C/C(=C/c5ccco5)C(=O)C(C)(C)[C@@H]4CC[C@@]3(C)[C@]1(C)CC2)NC(=O)[C@]12CCC(C)(C)C[C@@H]1C1=CC[C@@H]3[C@@]4(C)C/C(=C/c5ccco5)C(=O)C(C)(C)[C@@H]4CC[C@@]3(C)[C@]1(C)CC2`, 114% (inactive). The same measure for `CCOC(=O)C(CCC(C)C)C(=O)OCC`: 72.8% (inactive); for `N#Cc1nn(-c2cc(=O)[nH]c3ccc(Cl)cc23)c(N)c1C#N`: 0.972% (active). In the case of `N#CCCn1cnc2c(N)ncnc21`, the growth is 98.6% (inactive). For the molecule `Cc1ccc(NC2=CC(=O)C(=O)c3ccccc32)c(C)c1`, the growth is 38% (inactive). Take `O=S(=O)(Nc1ccc(Cl)cc1Cl)c1ccc(-c2cnc(C3CC3)o2)cc1`: the growth is -0.119% (active). With `Cc1ccc(-n2c(=S)[nH]c3sc4c(c3c2=O)CCC(=O)C4)cc1`, the growth was 4.93% (active).

With `NC(Cc1ccccc1)C(=O)NC(Cc1ccccc1)C(=O)O` (stereo not given), the growth is 105% (inactive) and 102% (inactive). The same measure for `O=C(O)CN(CCN(CC(=O)O)CC(=O)O)CCN(CC(=O)O)CC(=O)O`: -51.1% (active) and 109% (inactive) and 94.7% (inactive). With `N#CC1c2ccccc2C=CN1C(=O)c1ccccc1` (stereo not given), the growth was 93.2% (inactive) and 71.1% (inactive).

As to `COCCn1c(-c2csc(-c3cn(C)c4ccc(OC)cc34)n2)cc2cccnc21`, the growth was 55.8% (inactive).

With `O=c1nc2c(-c3nc4ccccc4s3)n[nH]n2c2sc3c(c12)CCCC3`, the growth is 99.4% (inactive).

For the molecule `COc1ccc(-c2nnc(COc3ccc(NC(=O)Nc4ccc(Cl)c(C(F)(F)F)c4)cc3F)o2)cc1`, the growth was -18.5% (active). For `CS(=O)(=O)c1nccc(-c2c(-c3cccc(OCCc4ccccc4)c3)nc3sccn23)n1`, the growth is 99.4% (inactive). Take `CC(C)(C)c1ccc(O)c(CNC2CCCCC2)c1`: the growth is 74.8% (inactive) and 77.1% (inactive).

Take `c1cc[n+](C2c3ccccc3C([n+]3ccccc3)c3ccccc32)cc1` (stereo not given): the growth is 88.3% (inactive). For `COCCn1c(Nc2ccc(C(=O)NO)cc2)nc2ccccc21`, the growth is 11.9% (inactive). Take `CC(C)c1c(C(=O)Nc2ccccc2)c(-c2ccccc2)c(-c2ccc(F)cc2)n1CC[C@@H]1CC=CC(=O)O1`: the growth was -27.9% (active).

For `O=C(Nc1ccccc1)OCC(CN1CCCCC1)OC(=O)Nc1ccccc1` (stereo not given), the growth is 69.3% (inactive) and 95% (inactive). Consider `CCSc1nc(NC)c2cc(-c3ccc(C(F)(F)F)cc3)ccc2n1`, for which the growth is 98.3% (inactive). Regarding `Cc1nn(-c2ccccc2)c(Oc2ccc(Cl)cc2)c1/C=N\N=c1/sc2ccccc2n1C`, the growth is 78% (inactive). As to `COc1ccc(-c2c(-c3nc4ccc(N5CCOCC5)cc4[nH]3)[nH]c(C)c2C(C)=O)cc1`, the growth is 4.22% (active).

Regarding `CC(C)(C)c1nc2c(s1)c1nc(N)ncc1c1ccc(NS(=O)(=O)c3c(F)cccc3F)c(F)c12`, the growth was 79.9% (inactive).

For the molecule `Clc1ccc(/C=C/c2ccc3ccccc3n2)cc1`, the growth was -14.2% (active) and 77.3% (inactive) and 60.8% (inactive).

Take `CCCCCCCCCCNCCSS(=O)(=O)O`: the growth is 79% (inactive). For the molecule `CCOC(=O)c1c(C)oc(C)c(C(=O)OCC)c1=O`, the growth was 247% (inactive) and 61.2% (inactive).

`IC(I)I`: the growth was 98.3% (inactive).

In the case of `COc1ccc(C(=O)C(=O)c2ccccc2)cc1`, the growth was 94.2% (inactive).

`Cc1ccc2c(C(C[N+](=O)[O-])c3ccccc3F)c(-c3ccccc3)[nH]c2c1` (stereo not given): the growth is 27.3% (inactive). For the molecule `COc1ccccc1CNCCCN1C(=O)c2ccc3c4c(ccc(c24)C1=O)C(=O)N(CCCNCCCCNCCCCN)C3=O`, the growth is -37.8% (active). Consider `CCCCCCCCCCCC(=O)NCCCN(C)C`, for which the growth was 83.7% (inactive).

Turning to `Cc1cc(NCc2cc(Nc3ccnc4cc(Cl)ccc34)ccc2F)nc(N2CCN(c3ccccc3)CC2)n1`, the growth is -40.7% (active). With `CC(=O)CC(c1ccc([N+](=O)[O-])cc1)c1c(O)c2ccccc2oc1=O` (stereo not given), the growth is 97% (inactive).

Take `CCC(/C=C\C(C)=O)CC`: the growth was 104% (inactive). As to `COc1ccc(C(C)=O)cc1S(=O)(=O)Nc1c(N)nc(SC)[nH]c1=O`, the growth is 96.8% (inactive). With `CC(=O)c1ccc(NC(=O)Nc2ccc(S(=O)(=O)Nc3ccc(Cl)nn3)cc2)cc1`, the growth was 109% (inactive). As for `CCN(CC)CCCNc1ccc(Nc2ccc(OC)cc2)cc1`, the growth is -48.7% (active).
